Records with an inconclusive call do not appear. Calls of active or inactive are those of the source. Calls come from the whole dose curve; as a rule, active = well fitted curve in the direction sought with a large enough effect; inconclusive = small, poorly fitted or top-dose-only effect, or another doubt; inactive = no such curve, though single readings can be large; an effect the other way counts as inactive or inconclusive.
Tests used:
[1] = Cell Viability - LYMP2-003 (AID 965);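 note: cells exposed to compounds for 24 h before reading; nearly all actives have a fitted effect of over 50% in size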
Text: NIH Chemical Genomics Center [NCGC]
NIH Molecular Libraries Screening Centers Network [MLSCN]
National Institutes of Environmental Health Sciences [NIEHS]
National Toxicology Program [NTP]
We have developed a 1536-well cell-based assay for quantitative high throughput screening (qHTS) against a number of cell lines to determine in vitro cytotoxicity of small molecules. This particular assay uses a human lymphoblastoid cell line (LYMP2-003) purchased from Coriell Institute for Medical Research.
NCGC Assay Protocol Summary:
The CellTiter-Glo luminescent cell viability assay (Promega) is a homogeneous method to measure the number of viable cells in culture. The end point readout of this assay is based on quantitation of intracellular ATP, an indicator of metabolic activity, using the luciferase reaction. Luciferase catalyzes the oxidation of beetle Luciferin to oxyluciferin and light in the presence of ATP. The luminescent signal is proportional to amount of ATP present.
Using the CellTiter-Glo luminescent cell viability assay, the amount of cellular ATP was measured in the lymphoblastoid cell line with complete culture medium following compound treatment for 24 hours. The assay was performed in opaque white Kalypsys 1536-well plates. In the screen, tetraoctylammonium bromide was used as positive control. Library compounds were measured for their ability to cause acute toxicity in the cell line, as reflected by a decrease in intracellular ATP levels, in a concentration-dependent manner. […] AC50 values were determined from concentration-response data modeled with the standard Hill equation.
qHTS protocol for CellTiter Glo lymphoblastoid cellular assay
[Step] [Parameter] [Value] [Description]
1. Reagent; 5 uL; 2500 lymphoblastoid cells/well
2. Time; 5 hr; 37 C incubation
4. Controls; 23 nL; Tetraoctylammonium bromide 6.4pM to 92 uM
5. Time; 24 hr; 37 C incubation
6. Reagent; 5 uL; CellTiter Glo reagent
7. Time; 30 min; Room Temperature
8. Detection; Luminescence; Viewlux plate reader
Keywords: cell viability, cytotoxicity, lymphoblastoid cell line, luminescence, NTPHTS, NTPHTS_NCGC, NIEHS, DSSTox, MLSMR, MLSCN, NIH Roadmap, qHTS, NCGC

[2] = Cell Viability - LYMP2-004 (AID 966); note: nearly all actives have a fitted effect of over 65% in size
Procedure, shortened: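 Luminescent ATP read-out (CellTiter-Glo, 30 min RT) after 24 hr compound exposure at 37 C; 2500 lymphoblastoid cells/well, complete medium. Decrease in ATP = cytotoxicity; AC50 from standard Hill model.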

[3] = Cell Viability - LYMP2-005 (AID 967); note: series mostly up to about 92 µM
Procedure, shortened: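 Steps: seed 2500 LYMP2-005 cells/well, incubate 5 h at 37 C, add compound, incubate 24 h at 37 C, add CellTiter-Glo, wait 30 min at RT, read luminescence. Concentration-response data fitted to Hill equation for AC50.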

[4] = Cell Viability - LYMP2-009 (AID 968); note: series mostly up to about 92 µM; nearly all actives have a fitted effect of over 55% in size
[5] = Cell Viability - LYMP2-011 (AID 969); note: nearly all actives have a fitted effect of over 60% in size
Procedure, shortened: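 Luminescent ATP read-out (CellTiter-Glo, 30 min RT) after 24 hr compound exposure at 37 C in human lymphoblastoid cells, 2500 cells/well. Decreasing ATP indicates cytotoxicity; AC50 from standard Hill fit.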

[6] = Cell Viability - LYMP2-013 (AID 970); note: series mostly up to about 92 µM; nearly all actives have a fitted effect of over 55% in size
Procedure, shortened: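 CellTiter-Glo luminescence (cellular ATP) read after 30 min at RT. Cells: human lymphoblastoid line, 2500/well, 24 hr compound exposure at 37 C. Tetraoctylammonium bromide positive control; AC50 via standard Hill fit of qHTS titrations.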

[7] = Cell Viability - LYMP2-015 (AID 971); note: nearly all actives have a fitted effect of over 55% in size
Procedure, shortened: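 qHTS cytotoxicity: 2500 cells/well, 5 hr 37 C, compound 24 hr 37 C, CellTiter-Glo 30 min RT, luminescence. Loss of ATP = toxicity; AC50 via standard Hill fit.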

[8] = Cell Viability - LYMP2-017 (AID 972);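 note: series mostly up to about 92 µM; cells exposed to compound for 24 hours at 37 °C; nearly all actives have a fitted effect of over 55% in size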
Procedure, shortened: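 Luminescent ATP read-out (CellTiter-Glo, 30 min RT) reports viable cell number. Cells: human lymphoblastoid line, 2500 per well, 5 hr preincubation, 24 hr compound exposure at 37 C. AC50 is derived from qHTS concentration-response data using the standard Hill model.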

[9] = Cell Viability - LYMP2-019 (AID 973); note: nearly all actives have a fitted effect of over 55% in size
Procedure, shortened: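 qHTS, 1536-well; 2500 cells/well; 5 hr pre-incubation, 24 hr compound exposure, 37 C; CellTiter-Glo added, 30 min RT; luminescence read; AC50 via standard Hill equation.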

[10] = Cell Viability - LYMP2-021 (AID 974)
Procedure, shortened: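 ATP luminescence (CellTiter-Glo, 30 min RT) after 24 h compound exposure at 37 C; 2500 human lymphoblastoid cells/well, 5 h settle beforehand. Cytotoxicity = concentration-dependent ATP drop, AC50 by Hill fit.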

Measured: outcome

O=c1[nH]cnc2[nH]ncc12
inactive: all assays above

NC(=O)c1cnccn1
not listed: [2]
inactive: all other assays above

NS(=O)(=O)c1cc2c(cc1Cl)NC=NS2(=O)=O
inactive: all assays above

CCCC(CCC)C(=O)O
inactive: all assays above

NC(N)=NC(=O)c1nc(Cl)c(N)nc1N
inactive: all assays above

CC(=O)Oc1ccccc1C(=O)O
inactive: all assays above
